DAX1 inh-1 = NR0B1 (DAX1) inhibition; P51843; HEK293 Gal4-DAX1 luciferase reporter, luminescence; inhibition, % at 6.75 µM; hit rate 0.99% among 340,000;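 active means inhibition above the mean over all tested compounds plus 3 SD, cut at about 4.2% in these data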;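 further: 0% = DAX1-transfected cells with DMSO and 100% = empty-vector control cells with DMSO; inhibition shows as a rise in luminescence from relieved DAX1 repression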
Target sequence (P51843 207-470 limits assumed): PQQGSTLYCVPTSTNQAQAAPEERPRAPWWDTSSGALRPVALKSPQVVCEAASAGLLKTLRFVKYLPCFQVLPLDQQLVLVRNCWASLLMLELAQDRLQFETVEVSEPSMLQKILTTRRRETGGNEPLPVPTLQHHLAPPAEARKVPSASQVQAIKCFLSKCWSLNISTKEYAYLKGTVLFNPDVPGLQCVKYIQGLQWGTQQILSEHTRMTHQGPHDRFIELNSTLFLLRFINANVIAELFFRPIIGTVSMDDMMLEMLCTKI
ssDAF12 agonist = activates DAF-12 receptor from parasite S. stercoralis; AID 652126; hit rate 1% among 370,000; activation, % at 6.8 µM; HEK293 ssDAF-12/GRIP1 lit1-tk-luc reporter, luminescence; % of 3 µM dafachronic acid response;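 active means activation above the mean over all tested compounds plus 3 SD, cut at about 0.9% in these data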;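 further: 0% = DMSO-only wells and 100% = 3 µM delta7-dafachronic acid wells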
hcDAF-12 act = H. contortus DAF-12 activation, primary screen; hit rate 1.4% among 370,000; HEK293 hcDAF-12 lit1-tk-luc reporter, luminescence; 0% DMSO, 100% Δ7-dafachronic acid; AID 652067; activation, % at 6.8 µM;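 active means activation above the mean of all tested compounds plus 3 SD, cut at about 5.5% in these data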;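 further: 100% = response to 3 µM Δ7-dafachronic acid high control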
DAX1 inh-2 = blocks DAX1 repression of SF-1 activated StAR promoter | HEK293T StAR-luciferase reporter, SF-1/DAX-1 repression relief | inhibition, % at 6.8 µM | hit rate 1.1% among 370,000 | AID 652010;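 active means inhibition above the mean over all tested compounds plus 3 SD, cut at about 3.6% in these data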;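 further: 0% = DAX-1 cells with DMSO and 100% = cells lacking DAX-1 with DMSO; higher inhibition means more luminescence from relief of DAX-1 repression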
hgDAF12 agonist = agonists of H. glycines DAF-12 nuclear receptor; HEK293 GAL4-hgDAF12 UAS-luciferase reporter, agonist luminescence; normalized to butyrate control; activation, % at 6.8 µM; hit rate 1.8% among 370,000; AID 687014;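 active means activation above a cutoff set at the mean of all screened compounds plus 3 SD, cut at about 10% in these data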;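 further: 0% = DMSO wells and 100% = sodium butyrate wells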
The depositor's hits bear a star; x = not tested or not shown. A selection: hits, their analogues and other compounds. The true share with any hit is near 4.1%.

SMILES | DAX1 inh-1 | ssDAF12 agonist | hcDAF-12 act | DAX1 inh-2 | hgDAF12 agonist
COc1ccc(NC(=O)NNC(=O)CCC(=O)Nc2ccccc2Cl)cc1 | 8.3* | -2 | -1 | 0 | 0
COc1ccc(S(=O)(=O)N2CCC(c3nc4ccccc4[nH]3)CC2)cc1 | 0 | -1 | -1 | 0 | 0
O=C(CN1CCCCC1)NC(=O)NC1CCCCC1 | 0 | -1 | 1 | 1 | -1
CCCOc1ccc(-c2cc(C(C)=O)c3n(c2=O)CCC3)cc1 | x | -2 | -4 | -1 | -3
CC1CCc2sc(C(=O)NC3CCCCC3)cc2C1 (stereo not drawn) | 4 | -1 | 3 | 2 | 12*
C#CCOCCOCCOCCNc1nc(N2CCN(C(=O)[C@H]([C@@H](C)CC)n3cc(CCCCN)nn3)CC2)nc(N2CCN(C(=O)[C@H](Cc3ccc(O)cc3)n3cc(CCO)nn3)CC2)n1 | x | -2 | -2 | x | -2
CCOC(=O)C1=C[C@@H](C(C)(C)C)N(S(=O)(=O)c2ccc(C)cc2)[C@H]1c1ccc(OC)cc1 | x | -2 | -2 | -2 | 1
O=C(Nc1ccc2c(c1)OCO2)Nc1ccccn1 | 1 | 0 | 2 | 2 | 12*
C[C@H](NC(=O)c1ccco1)C(=O)Nc1cccc([N+](=O)[O-])c1 | 5.3* | -2 | 1 | 0 | 3
COc1cc(N=Nc2ccc3ccccc3c2)ccc1O | 8.1* | 1.7* | 6 | 2 | 9
CCOc1ccccc1C(O)C1=CC(=O)c2ccccc2C1=O (stereo not drawn) | -1 | -1 | 6.2* | 1 | -2
CN1C(=O)CC(N2CCC(c3nc4ccccc4[nH]3)CC2)C1=O (stereo not drawn) | 0 | -1 | -4 | 0 | 2
CCCCn1c(N)c(N(CC)C(=O)C(c2ccccc2)c2ccccc2)c(=O)[nH]c1=O | 4.9* | -1 | 1 | 1 | -4
O=C(Nc1ccccc1)c1cc(-c2ccccc2Cl)no1 | 4.3* | 0 | 1 | 3 | 10
CSCCC(c1nc2ccccc2[nH]1)n1c(-c2ccc3ncccc3c2)nc2ccccc21 (stereo not drawn) | x | 0 | 2 | 3 | 11*
O=C(/C=C/c1cccc([N+](=O)[O-])c1)c1ccco1 | 0 | -1 | -1 | -1 | 2
O=C(NC1=NCCS1)c1cccc(Br)c1 | 7.7* | 0 | 5 | 2 | 11*
Cc1cc(C(=O)N2CCc3ccccc3C2)n[nH]1 | 1 | 0 | 2 | 0 | 0
COc1cccc2cc(-c3nc(-c4cccs4)cs3)c(=O)oc12 | 1 | 0 | 4 | 3 | 9
O=C(CCc1nc2ccccc2c(=O)[nH]1)NNC(=O)c1ccc(F)cc1 | 1 | -1 | -1 | 1 | 3
C=CCn1c(Br)nc2c1c(=O)[nH]c(=O)n2C | 2 | -1 | -1 | 0 | 2
C/C(N)=C(/C#N)C(=O)CSc1nn(-c2ccc(Cl)cc2)c(=S)s1 | 2 | -1 | 0 | 2 | 10*
COc1ccc(S(=O)(=O)N2C[C@H]3CON(C)[C@H]3C[C@H]2c2ccc(-c3cc4ccccc4o3)cc2)cc1 | -2 | -1 | 0 | 0 | -5
O=C(CSc1nc2cc(Cl)ccc2s1)c1cc2ccccc2o1 | 0 | 3.4* | 2 | 1 | 3
O=S(=O)(N[C@@H]1CCCC[C@@H]1N1CCOCC1)c1ccc(Cl)cc1 | x | -2 | -2 | x | -1
SMILES | DAX1 inh-1 | ssDAF12 agonist | hcDAF-12 act | DAX1 inh-2 | hgDAF12 agonist
CCN(CC)c1ccc(/C=N/NC(=O)OC)c(O)c1 | 0 | -1 | -1 | 0 | 2
CCOC(=O)C1CCN(C(=O)C(C)(C)NC(=O)Nc2ccc(C(F)(F)F)cc2Cl)CC1 | x | -2 | -1 | x | -1
Cc1cc2cc3c(cc2n2c(SCC(=O)Nc4nc(-c5ccccc5)cs4)nnc12)OCO3 | x | -2 | -2 | x | 0
C[C@H](CO)N1C[C@H](C)[C@H](CN(C)C(=O)Nc2cccc(Oc3ccccn3)c2)OCc2cnnn2CCCC1=O | 1 | -1 | -2 | 1 | -2
CCCn1nnc(NC(=O)c2ccccc2Br)n1 | 1 | -1 | 2 | 1 | 2
Cc1cccc(NC(=O)Nc2cccc(C#N)c2)n1 | 5.4* | 0 | -1 | 1 | 4
CC(=O)NC(Cc1ccccc1)P(=O)(O)O (stereo not drawn) | x | -1 | 0 | 0 | 2
Cc1ccc(-c2noc(Cn3nc(C(=O)O)c4ccccc4c3=O)n2)cc1 | 2 | -1 | -1 | 0 | -2
CCOC(=O)C1CCN(C(=O)c2cc3c(=O)n4ccccc4nc3s2)CC1 | 0 | -1 | 6.4* | 2 | 5
O=C(NCc1cccnc1)Nc1ccccc1 | 0 | 1.0* | 1 | 0 | 2
O=C(Cc1ccc(NC(=O)C2CCN(C(=O)C3CCCC3)CC2)cc1)Nc1cccc(C(=O)N2CCCCC2)c1 | 1 | -1 | -3 | 0 | -3
Cc1ccc(C(=O)c2cncc(Br)c2)cc1 | 2 | -1 | -1 | 1 | 2
COc1cccc(=O)c2c(C)n(CC(=O)c3ccccc3)c(C)c12 | -1 | 1.5* | 1 | 0 | -1
COc1cc(NC(=O)C2CCN(c3nnc(-n4cccc4)s3)CC2)cc(OC)c1 | x | -2 | 1 | 0 | 1
Cc1cc(Cl)ccc1Nc1ncccc1C(N)=O | 9.6* | -1 | 2 | 1 | 9
NC(=O)C1CCCN(C(=S)Nc2ccccc2)C1 (stereo not drawn) | -1 | -2 | -3 | -1 | 1
NNC(=O)c1nc[nH]c1C(=O)Nc1ccccn1 | 4.3* | 0 | 1 | 0 | 6
c1csc(C2C3=C(Nc4ncnn42)c2ccccc2OC3)c1 (stereo not drawn) | 0 | 1.1* | 2 | 0 | 0
C=CCN1[C@@H](CC(C)C)COc2cccc(N3CCSCC3)c2S1(=O)=O | x | -1 | -2 | -1 | 1
Cc1ccc(-c2nc3ccc(C)cn3c2Cc2cccc(Cl)c2)cc1 | x | -1 | 1 | 3.8* | 9
CCn1c2c(n(C(C)=O)c1=O)C=C(C(=O)N1CCCC1)C(C)C(c1ccccc1)=C2 (stereo not drawn) | x | -1 | 0 | -1 | 0
CC(C)c1nnc(NC(=O)c2cc3cc(Br)ccc3oc2=O)s1 | -1 | -1 | -1 | 0 | 3
COc1ccc(S(=O)(=O)N2CCOC23CCN(S(=O)(=O)c2ccccc2)CC3)cc1 | 4.3* | -1 | -1 | 1 | 2
CCCC[C@H]1C2CC(OC(=O)Nc3ccc(C#N)cc3)C(C2)[C@H]2CCCCN21 (stereo partly drawn) | x | 0 | -1 | 0 | 3
O=C(N/N=C/c1ccc([N+](=O)[O-])o1)C(O)c1ccccc1 (stereo not drawn) | -4 | -2 | -3 | -1 | -5
SMILES | DAX1 inh-1 | ssDAF12 agonist | hcDAF-12 act | DAX1 inh-2 | hgDAF12 agonist
O=C(NNc1ncnc2ccccc12)c1cccc(Cl)c1 | 5.8* | 1 | 3 | 1 | 11*
CN(C)CCCNC(=O)CC1C[C@H](C(=O)N2CCCCC2)[C@@]2(CCc3ccccc3)c3[nH]c4ccccc4c3CCN2C1=O (stereo partly drawn) | 0 | -1 | 1 | 3.9* | 1
CCCCN1CCN(C2=NC(=O)N(c3ccc(Br)cc3)C(=O)C2)CC1 | x | -1 | 1 | 0 | -2
Cc1ccc([N+](=O)[O-])cc1NC(=O)C1CCCC1 | 0 | 5.5* | -1 | 1 | 1
COC(=O)C[C@@H]1C[C@@H]2c3cc(NS(=O)(=O)c4ccccc4)ccc3O[C@@H]2[C@@H](CO)O1 | 1 | -2 | 0 | 1 | 13*
O=C(NNC1=C(C(=O)C(F)(F)F)CCC1)c1ccccc1O | 4 | 1.0* | 5.6* | 1 | 6
Cc1csc2nc(CCNS(=O)(=O)c3cccs3)cn12 | 0 | -1 | 1 | 3 | 13*

Screening results from PubChem.
